From PubChem BioAssay (Tox21)
Records with an inconclusive call do not appear. Calls of active or inactive are those of the source. Unless noted, the call rests on the fitted dose curve; in most records, active means well fitted curve in the direction sought with a large enough effect in the repeat runs; inconclusive means weak or mixed curves; inactive means no such curve, though single readings can be large; an effect the other way counts as inactive or inconclusive.

How the values were obtained:
[1] = qHTS assay for small molecule agonists of the p53 signaling pathway (AID 651631; calls by dose curve; further: nearly all actives have a fitted effect of over 15% in size)
Outline: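 HCT-116 p53RE-bla reporter line, 16 h compound treatment at 37 °C, then fluorescence after 2 h with B/G FRET substrate.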

[2] = qHTS assay for small molecules that induce genotoxicity in human embryonic kidney cells expressing luciferase-tagged ATAD5 (AID 651632); further: nearly all actives have a fitted effect of over 15% in size
Outline: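 Concentration-response screen for ATAD5 upregulation in HEK293T luciferase reporter cells; 16 hr treatment at 37C, then luminescence after 30 min with Amplite at room temperature.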

[3] = qHTS assay for small molecule agonists of the p53 signaling pathway - cell viability (AID 651633; calls by dose curve;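 further: p53RE-bla HCT reporter cells with a stable beta-lactamase p53 reporter; series mostly up to about 83 µM; nearly all actives have a fitted effect of over 30% in size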)
Outline: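 p53RE-bla cells were treated with compound for 16 hours at 37 C. Cytotoxicity was then measured as CellTiter-Glo luminescence after 30 min at room temperature.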

[4] = qHTS assay for small molecule disruptors of the mitochondrial membrane potential - cell viability (AID 720634; calls by dose curve;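 further: human HepG2 liver cancer cells; series mostly up to about 83 µM; nearly all actives have a fitted effect of over 20% in size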)
Outline: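 In this qHTS format, HepG2 cells plated overnight were pinned with compound, incubated 1 hr, and assayed for ATP luminescence with CellTiter-Glo after m-MPI dye addition.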

[5] = qHTS assay for small molecule disruptors of the mitochondrial membrane potential (AID 720635)
Outline: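 HepG2 cells exposed to compound 1 hr at 37C, then Mito-MPS dye 30 min. Ratio read of aggregate (540/590 nm) versus monomer (490/535 nm) fluorescence.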

[6] = qHTS assay to test for compound auto fluorescence at 590 nm (red) in HepG2 cells (AID 720674)
Outline: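 Seeding: 2,000 HepG2 cells/well, MEM/10% FBS, overnight 37 C. Dosing: compound vs DMSO. Incubation: 1 hr, 37 C, 5% CO2. Read: fluorescence 540 ex/590 em, Rose Bengal sodium as red reference.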

[7] = qHTS assay to test for compound auto fluorescence at 535 nm (green) in HepG2 cells (AID 720675)
[8] = qHTS assay to test for compound auto fluorescence at 460 nm (blue) in HEK293 cells (AID 720678)
Outline: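 Intrinsic compound fluorescence is recorded in live HEK293 cultures after overnight incubation at 37C, 5% CO2, using excitation 405 nm and emission 460 nm. Values are referenced to triamterene.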

[9] = qHTS assay to test for compound auto fluorescence at 590 nm (red) in HEK293 cells (AID 720679)
Outline: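 Red autofluorescence, HEK293 cells: 2,000 cells/well; attach 4-5 hr 37C; add 23 nL cpd or DMSO; incubate o/n 37C 5% CO2; read Ex540/Em590; Rose Bengal sodium reference.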

[10] = qHTS assay to test for compound auto fluorescence at 535 nm (green) in HEK293 cells (AID 720680)
[11] = qHTS assay to test for compound auto fluorescence at 535 nm (green) in HEK293 cell free culture (AID 720682)
Outline: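 Steps: dispense DMEM/10% FBS into empty wells; pin in compound or DMSO; measure fluorescence at 485/535 nm. Values are fluorescein equivalents.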

[12] = qHTS assay to test for compound auto fluorescence at 590 nm (red) in HepG2 cell free culture (AID 720684)
Outline: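 Auto fluorescence equivalency versus Rose Bengal sodium, red channel Ex/Em 540/590 nm; compounds in cell-free MEM/10% FBS; DMSO vehicle control.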

[13] = qHTS assay to test for compound auto fluorescence at 535 nm (green) in HepG2 cell free culture (AID 720686)
[14] = qHTS assay to test for compound auto fluorescence at 460 nm (blue) in HepG2 cells (AID 720687)
Outline: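 HepG2 cells in MEM with 10% FBS, attached overnight at 37 C, were exposed to compound or DMSO for 1 hr at 37 C, 5% CO2. Blue fluorescence was read at 405/460 nm, with triamterene as reference fluorophore.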

[15] = qHTS assay to test for compound auto fluorescence at 590 nm (red) in HEK293 cell free culture (AID 720683)
Outline: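 Cell-free wells of DMEM with 10% FBS received compound, and intrinsic fluorescence was read at excitation/emission 540/590 nm. Values expressed as equivalence to Rose Bengal sodium.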

[16] = qHTS assay to test for compound auto fluorescence at 460 nm (blue) in HepG2 cell free culture (AID 720685)
Outline: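 Cell-free plates of MEM plus 10% FBS received 23 nL compound or DMSO vehicle; blue-channel (405/460 nm) intensity scored against triamterene as reference fluorophore.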

[17] = target: Glucocorticoid receptor (Homo sapiens) (UniProt P04150); assay: qHTS assay to identify small molecule agonists of the glucocorticoid receptor (GR) signaling pathway (AID 720691; active means well fitted activation curve with a large enough effect in the signal ratio in the repeat runs, not every such curve was filed as active; the % refers to the signal ratio)
Outline: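 Measures GR pathway activation through a GRE-beta-lactamase reporter stably integrated in HeLa cells, with 18 h compound treatment at 37 C and fluorescence detection using a FRET substrate.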

[18] = qHTS assay for small molecules that induce genotoxicity in human embryonic kidney cells expressing luciferase-tagged ATAD5 - cell viability (AID 651634; calls by dose curve; further: nearly all actives have a fitted effect of over 25% in size)
Outline: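 15.5 hr compound or vehicle exposure of HEK293T cells expressing luciferase-tagged ATAD5 at 37C; live-cell protease activity is read by fluorescence after 30 min of CellTiter-Fluor.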

[19] = qHTS assay to test for compound auto fluorescence at 460 nm (blue) in HEK293 cell free culture (AID 720681)
Outline: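 Compounds were added to cell-free DMEM with 10% FBS and fluorescence read directly. The blue channel used 405 nm excitation and 460 nm emission, with triamterene as the reference fluorophore.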

[20] = target: Glucocorticoid receptor (Homo sapiens) (UniProt P04150); assay: qHTS assay to identify small molecule antagonists of the glucocorticoid receptor (GR) signaling pathway (AID 720692; active means well fitted inhibition curve with a large enough effect in the signal ratio in the repeat runs, not every such curve was filed as active; the % refers to the signal ratio)
Outline: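 Tox21 10K library screened in concentration-response for blockade of dexamethasone (5 nM final)-induced GRE-bla reporter activity in HeLa cells; 18 h treatment, fluorescence read.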
On the % scale 0 is the no-effect control and ±100 the full control effect.

Chain of Glucocorticoid receptor (Homo sapiens) (P04150 whole entry, looked up): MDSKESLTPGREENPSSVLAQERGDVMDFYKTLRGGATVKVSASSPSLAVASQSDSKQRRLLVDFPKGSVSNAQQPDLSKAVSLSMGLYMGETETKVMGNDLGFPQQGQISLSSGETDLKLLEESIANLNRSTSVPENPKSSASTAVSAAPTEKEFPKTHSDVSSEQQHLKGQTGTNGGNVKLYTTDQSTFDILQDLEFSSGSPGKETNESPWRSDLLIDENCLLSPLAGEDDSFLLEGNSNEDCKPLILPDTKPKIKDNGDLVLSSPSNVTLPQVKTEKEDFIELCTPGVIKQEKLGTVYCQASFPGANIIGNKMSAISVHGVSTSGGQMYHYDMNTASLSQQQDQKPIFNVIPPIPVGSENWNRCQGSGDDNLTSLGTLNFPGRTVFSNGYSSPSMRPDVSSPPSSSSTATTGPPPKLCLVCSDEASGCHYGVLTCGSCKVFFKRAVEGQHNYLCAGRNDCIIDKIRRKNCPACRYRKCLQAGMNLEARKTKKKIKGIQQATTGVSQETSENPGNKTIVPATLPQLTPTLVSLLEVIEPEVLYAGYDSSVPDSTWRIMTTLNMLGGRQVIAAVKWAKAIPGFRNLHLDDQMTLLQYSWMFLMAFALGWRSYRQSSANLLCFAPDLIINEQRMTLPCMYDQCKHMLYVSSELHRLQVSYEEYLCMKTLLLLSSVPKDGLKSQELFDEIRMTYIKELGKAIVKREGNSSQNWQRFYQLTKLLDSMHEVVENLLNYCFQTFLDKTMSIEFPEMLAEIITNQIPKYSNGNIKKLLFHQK

CC(C)(C)NC[C@H](O)COc1cccc2c1CCCC2=O
inactive: outcome [1] | outcome [2] | outcome [3] | outcome [4] | Potency [5] | fluorescence, relative to Rose Bengal [6] -0.105% [at 18.6 µM] | fluorescence, % of fluorescein control [7] 0.0562% [at 18.6 µM] | fluorescence, % of triamterene [8] 0.103% [at 18.6 µM] | fluorescence, % of fluorescent control [9] 0.133% [at 18.6 µM] | fluorescence, % of fluorescein [10] 0.0019% [at 18.6 µM] | activity change [11] -0.0347% [at 18.6 µM] | fluorescence, % of Rose Bengal [12] 0.355% [at 18.6 µM] | fluorescence, % of fluorescein control [13] -0.0049% [at 18.6 µM] | fluorescence, % of fluorescent control [14] 0.0464% [at 18.6 µM]

CC1=C(C(=O)O)N2C(=O)[C@@H](NC(=O)[C@H](N)c3ccccc3)[C@H]2SC1
inactive: outcome [1] | outcome [2] | outcome [3] | outcome [4] | outcome [7] | outcome [8] | outcome [9] | outcome [10] | outcome [15] | outcome [12] | outcome [16] | outcome [13] | outcome [14] | Potency [17]

O=C1OCCO1
inactive: outcome [1] | outcome [2] | outcome [3] | Potency [18] | outcome [6] | outcome [7] | outcome [8] | outcome [9] | outcome [10] | outcome [19] | outcome [11] | outcome [15] | outcome [12] | outcome [16] | outcome [14]

CCC(C)C(=O)OCCc1ccccc1 (configuration not stated)
inactive: outcome [1] | outcome [2] | outcome [3] | Potency [18] | Potency [5] | outcome [6] | outcome [7] | outcome [8] | outcome [9] | outcome [10] | outcome [19] | outcome [11] | outcome [15] | outcome [12] | outcome [16] | outcome [13] | outcome [14] | outcome [20]

N#Cc1cscn1
inactive: outcome [1] | outcome [2] | outcome [3] | outcome [4] | Potency [5] | outcome [7] | outcome [8] | outcome [9] | outcome [10] | outcome [19] | outcome [11] | outcome [15] | outcome [12] | outcome [16] | outcome [13] | outcome [14]

CC(C)CCOC(=O)c1ccccc1
inactive: outcome [1] | outcome [2] | outcome [3] | Potency [18] | Potency [5] | outcome [6] | outcome [7] | outcome [8] | outcome [9] | outcome [10] | outcome [19] | outcome [11] | outcome [15] | outcome [12] | outcome [13] | outcome [14]

COS(=O)(=O)O
inactive: outcome [1] | outcome [2] | outcome [3] | outcome [4] | Potency [5] | outcome [6] | outcome [7] | outcome [8] | outcome [9] | outcome [10] | outcome [19] | outcome [11] | outcome [15] | outcome [12] | outcome [16] | outcome [13] | outcome [14]

OCC1CCC(CO)CC1 (configuration not stated)
inactive: outcome [1] | outcome [2] | outcome [3] | Potency [18] | Potency [5] | outcome [6] | outcome [7] | outcome [8] | outcome [9] | outcome [10] | outcome [19] | outcome [11] | outcome [15] | outcome [12] | outcome [16] | outcome [13] | outcome [14] | Potency [17] | outcome [20]

CC(=O)OCC(=O)Nc1cc(C#N)cc(NC(=O)COC(C)=O)c1Cl
inactive: outcome [1] | outcome [2] | outcome [3] | Potency [18] | Potency [5] | outcome [6] | outcome [7] | outcome [8] | outcome [9] | outcome [10] | outcome [19] | outcome [15] | outcome [12] | outcome [16] | outcome [13] | outcome [14] | Potency [17] | outcome [20]

CCCCCCC1(C)CCC(=O)O1 (configuration not stated)
inactive: outcome [1] | outcome [2] | outcome [3] | outcome [4] | outcome [6] | outcome [7] | outcome [8] | outcome [9] | outcome [10] | outcome [19] | outcome [11] | outcome [15] | outcome [12] | outcome [14]

C=C(C)[C@@H]1CC=C(C)CC1
inactive: outcome [1] | outcome [2] | outcome [3] | Potency [18] | outcome [6] | outcome [7] | outcome [8] | outcome [9] | outcome [10] | outcome [19] | outcome [12] | outcome [16] | outcome [13] | outcome [14]

O=C(NCN1CCOCC1)c1cnccn1
inactive: outcome [1] | outcome [2] | outcome [3] | outcome [4] | Potency [5] | outcome [6] | outcome [8] | outcome [9] | outcome [10] | outcome [19] | outcome [11] | outcome [15] | outcome [12] | outcome [16] | outcome [13] | outcome [14] | Potency [17]

CN(C)CC/C=C1/c2ccccc2COc2ccc(CC(=O)O)cc21
inactive: outcome [1] | outcome [2] | outcome [3] | Potency [18] | outcome [6] | outcome [7] | outcome [8] | outcome [9] | outcome [10] | outcome [19] | outcome [15] | outcome [12] | outcome [16] | outcome [13] | outcome [14] | outcome [20]

CCCCCC/C=C/C(=O)OC
inactive: outcome [1] | outcome [2] | outcome [3] | outcome [4] | outcome [6] | outcome [7] | outcome [8] | outcome [9] | outcome [10] | outcome [19] | outcome [11] | outcome [12] | outcome [13] | outcome [14] | Potency [17]

CC1OCCC1=O (configuration not stated)
inactive: outcome [1] | outcome [2] | outcome [3] | Potency [18] | Potency [5] | outcome [6] | outcome [7] | outcome [8] | outcome [9] | outcome [10] | outcome [19] | outcome [11] | outcome [15] | outcome [12] | outcome [16] | outcome [13] | outcome [14] | Potency [17] | outcome [20]
